Experimental data from PubChem BioAssay AID1159580 (chemical genetic matrix, 2015).
Screen size: about 5,500 compounds; about 2,000 (36%) were called active. Another 18% or so got no clear call; they are omitted. Rule as the data show it: active = normalized growth mostly below about 0.91 (no sharp cut-off); inconclusive = no clear call, values can overlap the other calls; inactive = mostly above about 0.92. Some of the results follow.

Experiment: chemical genetic growth profiling, strain panel (AID 1159580);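 also: tested at 20 µM; growth read once vehicle control cultures reached saturation at 30 °C; 1 = growth at the plate median or of vehicle wells; lower values mean less growth of the strain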
Conditions: growth OD
[1] = S. cerevisiae deletion strains, locus YAR019C, strain CDC15, stronger effect = lower value
[2] = S. cerevisiae deletion strains, locus YBL105C, strain PKC1, stronger effect = lower value
[3] = S. cerevisiae deletion strains, locus YBR135W, strain CKS1, stronger effect = lower value
[4] = S. cerevisiae deletion strains, locus YBR136W, strain MEC1, stronger effect = lower value
[5] = S. cerevisiae deletion strains, locus YBR160W, strain CDC28, stronger effect = lower value
[6] = S. cerevisiae deletion strains, locus YDL017W, strain CDC7, stronger effect = lower value
[7] = S. cerevisiae deletion strains, locus YDL028C, strain MPS1, stronger effect = lower value
[8] = S. cerevisiae deletion strains, locus YDL101C, strain DUN1, stronger effect = lower value
[9] = S. cerevisiae deletion strains, locus YDL108W, strain KIN28, stronger effect = lower value
[10] = S. cerevisiae deletion strains, locus YDL132W, strain cdc53, stronger effect = lower value
[11] = S. cerevisiae deletion strains, locus YDL214C, strain PRR2, stronger effect = lower value
[12] = S. cerevisiae deletion strains, locus YDR052C, strain DBF4, stronger effect = lower value
[13] = S. cerevisiae deletion strains, locus YDR054C, strain cdc34, stronger effect = lower value
[14] = S. cerevisiae deletion strains, locus YDR226W, strain ADK1, stronger effect = lower value
[15] = S. cerevisiae deletion strains, locus YDR477W, strain SNF1, stronger effect = lower value
[16] = S. cerevisiae deletion strains, locus YER123W, strain YCK3, stronger effect = lower value
[17] = S. cerevisiae deletion strains, locus YER133W, strain GLC7, stronger effect = lower value
[18] = S. cerevisiae deletion strains, locus YFL009W, strain cdc4, stronger effect = lower value
[19] = S. cerevisiae deletion strains, locus YFL029C, strain CAK1, stronger effect = lower value
[20] = S. cerevisiae deletion strains, locus YFR003C, strain YPI1, stronger effect = lower value
[21] = S. cerevisiae deletion strains, locus YFR019W, strain FAB1, stronger effect = lower value
[22] = S. cerevisiae deletion strains, locus YFR028C, strain CDC14, stronger effect = lower value
[23] = S. cerevisiae deletion strains, locus YGR040W, strain KSS1, stronger effect = lower value
[24] = S. cerevisiae deletion strains, locus YGR052W, strain FMP48, stronger effect = lower value
[25] = S. cerevisiae deletion strains, locus YGR092W, strain DBF2, stronger effect = lower value
[26] = S. cerevisiae deletion strains, locus YHR030C, strain SLT2, stronger effect = lower value
[27] = S. cerevisiae deletion strains, locus YHR079C, strain IRE1, stronger effect = lower value
[28] = S. cerevisiae deletion strains, locus YHR082C, strain KSP1, stronger effect = lower value
[29] = S. cerevisiae deletion strains, locus YHR205W, strain SCH9, stronger effect = lower value
[30] = S. cerevisiae deletion strains, locus YIL147C, strain SLN1, stronger effect = lower value
[31] = S. cerevisiae deletion strains, locus YJL095W, strain BCK1, stronger effect = lower value
[32] = S. cerevisiae deletion strains, locus YJL128C, strain PBS2, stronger effect = lower value
[33] = S. cerevisiae deletion strains, locus YJL157C, strain FAR1, stronger effect = lower value
[34] = S. cerevisiae deletion strains, locus YJR016C, strain ILV3, stronger effect = lower value
[35] = S. cerevisiae deletion strains, locus YJR066W, strain TOR1 (second series), stronger effect = lower value
[36] = S. cerevisiae deletion strains, locus YJR066W, strain TOR1, stronger effect = lower value
[37] = S. cerevisiae deletion strains, locus YKL048C, strain ELM1, stronger effect = lower value
[38] = S. cerevisiae deletion strains, locus YKL067W, strain YNK1, stronger effect = lower value
[39] = S. cerevisiae deletion strains, locus YKL101W, strain HSL1, stronger effect = lower value
[40] = S. cerevisiae deletion strains, locus YKL193C, strain SDS22, stronger effect = lower value
[41] = S. cerevisiae deletion strains, locus YKL203C, strain TOR2, stronger effect = lower value
[42] = S. cerevisiae deletion strains, locus YLR113W, strain HOG1, stronger effect = lower value
[43] = S. cerevisiae deletion strains, locus YLR133W, strain CKI1, stronger effect = lower value
[44] = S. cerevisiae deletion strains, locus YLR403W, strain SFP1, stronger effect = lower value
[45] = S. cerevisiae deletion strains, locus YML070W, strain DAK1, stronger effect = lower value
[46] = S. cerevisiae deletion strains, locus YMR001C, strain CDC5, stronger effect = lower value
[47] = S. cerevisiae deletion strains, locus YMR205C, strain PFK2 (second series), stronger effect = lower value
[48] = S. cerevisiae deletion strains, locus YMR277W, strain FCP1, stronger effect = lower value
[49] = S. cerevisiae deletion strains, locus YNL006W, strain LST8, stronger effect = lower value
[50] = S. cerevisiae deletion strains, locus YNL020C, strain ARK1, stronger effect = lower value
[51] = S. cerevisiae deletion strains, locus YNL161W, strain CBK1, stronger effect = lower value
[52] = S. cerevisiae deletion strains, locus YNL183C, strain NPR1, stronger effect = lower value
[53] = S. cerevisiae deletion strains, locus YNL207W, strain RIO2, stronger effect = lower value
[54] = S. cerevisiae deletion strains, locus YNL222W, strain SSU72, stronger effect = lower value
[55] = S. cerevisiae deletion strains, locus YNL307C, strain MCK1 (second series), stronger effect = lower value
[56] = S. cerevisiae deletion strains, locus YOL078W, strain AVO1, stronger effect = lower value
[57] = S. cerevisiae deletion strains, locus YOL136C, strain PFK27, stronger effect = lower value
[58] = S. cerevisiae deletion strains, locus YOR061W, strain CKA2, stronger effect = lower value
[59] = S. cerevisiae deletion strains, locus YOR119C, strain RIO1, stronger effect = lower value
[60] = S. cerevisiae deletion strains, locus YOR231W, strain MKK1, stronger effect = lower value
[61] = S. cerevisiae deletion strains, locus YOR329C, strain SCD5, stronger effect = lower value
[62] = S. cerevisiae deletion strains, locus YPL031C, strain PHO85, stronger effect = lower value
[63] = S. cerevisiae deletion strains, locus YPL153C, strain RAD53, stronger effect = lower value
[64] = S. cerevisiae deletion strains, locus YPL204W, strain HRR25, stronger effect = lower value
[65] = S. cerevisiae deletion strains, locus YPL209C, strain IPL1, stronger effect = lower value
[66] = S. cerevisiae deletion strains, locus YPL256C, strain CLN2, stronger effect = lower value
[67] = S. cerevisiae deletion strains, locus YPR025C, strain CCL1, stronger effect = lower value
[68] = S. cerevisiae deletion strains, locus YPR106W, strain ISR1, stronger effect = lower value
[69] = S. cerevisiae deletion strains, locus YPR111W, strain DBF20, stronger effect = lower value
[70] = S. cerevisiae deletion strains, strain NNK1, stronger effect = lower value
[71] = S. cerevisiae deletion strains, strain TSCII, stronger effect = lower value
[72] = S. cerevisiae deletion strains, locus YAL013W, strain DEP1, stronger effect = lower value
[73] = S. cerevisiae deletion strains, locus YBR229C, strain ROT2, stronger effect = lower value
[74] = S. cerevisiae deletion strains, locus YDR150W, strain NUM1, stronger effect = lower value
[75] = S. cerevisiae deletion strains, locus YEL061C, strain CIN8, stronger effect = lower value
[76] = S. cerevisiae deletion strains, locus YGR078C, strain PAC10, stronger effect = lower value
[77] = S. cerevisiae deletion strains, locus YHR087W, strain rtc3, stronger effect = lower value
[78] = S. cerevisiae deletion strains, locus YJR043C, strain POL32, stronger effect = lower value
[79] = S. cerevisiae deletion strains, locus YJR075W, strain HOC1, stronger effect = lower value
[80] = S. cerevisiae deletion strains, locus YLR039C, strain RIC1, stronger effect = lower value
[81] = S. cerevisiae deletion strains, locus YLR058C, strain SHM2 (second series), stronger effect = lower value
[82] = S. cerevisiae deletion strains, locus YLR085C, strain ARP6, stronger effect = lower value
[83] = S. cerevisiae deletion strains, locus YLR262C, strain YPT6, stronger effect = lower value
[84] = S. cerevisiae deletion strains, locus YML094W, strain GIM5, stronger effect = lower value
[85] = S. cerevisiae deletion strains, locus YMR219W, strain ESC1, stronger effect = lower value
[86] = S. cerevisiae deletion strains, locus YMR263W, strain SAP30, stronger effect = lower value
[87] = S. cerevisiae deletion strains, locus YNL153C, strain GIM3, stronger effect = lower value
[88] = S. cerevisiae deletion strains, locus YNL298W, strain CLA4 (second series), stronger effect = lower value
[89] = S. cerevisiae deletion strains, locus YNL322C, strain KRE1, stronger effect = lower value
[90] = S. cerevisiae deletion strains, locus YNR030W, strain Alg12, stronger effect = lower value
[91] = S. cerevisiae deletion strains, locus YPL055C, strain LGE1, stronger effect = lower value
[92] = S. cerevisiae deletion strains, locus YPL241C, strain CIN2, stronger effect = lower value
[93] = S. cerevisiae deletion strains, locus YPR135W, strain CTF4, stronger effect = lower value
[94] = S. cerevisiae strains, strain wild type, stronger effect = lower value

Measured: normalized growth

Cn1cncc1S(=O)(=O)/C(C#N)=C/c1ccccc1Sc1ccc(Cl)cc1
active: [21] 0.75 | [26] 0.368 | [28] 0.6 | [42] 0.81 | [43] 0.73 | [44] 0.619 | [57] 0.674 | [66] 0.73
inactive: [1] 0.987 | [2] 0.973 | [3] 0.975 | [4] 0.972 | [5] 0.983 | [6] 0.976 | [7] 0.979 | [8] 0.976 | [9] 0.979 | [10] 0.97 | [11] 0.771 | [12] 0.983 | [13] 0.982 | [14] 0.962 | [15] 0.773 | [16] 0.729 | [17] 0.786 | [18] 0.971 | [19] 0.984 | [20] 0.98 | [22] 0.969 | [23] 0.752 | [24] 0.713 | [25] 0.619 | [27] 0.668 | [29] 0.617 | [30] 0.973 | [31] 0.726 | [32] 0.944 | [33] 0.723 | [34] 0.982 | [35] 0.771 | [36] 0.678 | [37] 0.845 | [38] 0.854 | [39] 0.828 | [40] 0.976 | [41] 0.815 | [45] 0.8 | [46] 0.971 | [47] 0.829 | [48] 0.973 | [49] 0.984 | [50] 0.716 | [51] 0.978 | [52] 0.807 | [53] 0.971 | [54] 0.98 | [55] 0.681 | [56] 0.966 | [58] 0.758 | [59] 0.776 | [60] 0.794 | [61] 0.978 | [62] 0.743 | [63] 0.798 | [64] 0.699 | [65] 0.975 | [67] 0.977 | [68] 0.981 | [69] 0.962 | [70] 0.967 | [71] 0.974

CC(=O)/C(=C\Nc1ncccn1)S(=O)(=O)c1ccc(Cl)cc1
inactive: [72] 1.01 | [73] 1 | S. cerevisiae deletion strains, locus YCL061C, strain MRC1, stronger effect = lower value 1 | [8] 1.01 | [74] 0.977 | [75] 1 | [76] 1 | S. cerevisiae deletion strains, locus YGR229C, strain SMI1, stronger effect = lower value 1 | [26] 0.822 | [77] 0.98 | S. cerevisiae deletion strains, locus YJL187C, strain SWE1, stronger effect = lower value 1 | [78] 1.05 | [79] 0.941 | [80] 0.927 | [81] 0.993 | [82] 0.918 | [83] 0.89 | [84] 0.97 | [85] 0.998 | [86] 0.987 | S. cerevisiae deletion strains, locus YNL128W, strain TEP1, stronger effect = lower value 1.01 | [87] 1.01 | [88] 0.954 | [89] 0.946 | [90] 0.975 | [91] 0.925 | [92] 0.98 | [93] 0.9 | [94] 1

CC(=O)OCc1ccc(/C=C(\C#N)S(=O)(=O)c2ccc(Cl)cc2)o1
inactive: [72] 1.01 | [73] 1.01 | [8] 1.01 | [74] 1.06 | [75] 1 | [76] 1.01 | [26] 0.923 | [77] 0.983 | [78] 1.04 | [79] 0.956 | S. cerevisiae deletion strains, locus YKL190W, strain CNB1, stronger effect = lower value 1.02 | [80] 0.992 | [81] 0.996 | [82] 0.923 | [83] 1.01 | [84] 0.993 | [85] 0.993 | [86] 1.06 | S. cerevisiae deletion strains, locus YMR307W, strain GAS1, stronger effect = lower value 0.869 | [87] 1.03 | [88] 1.01 | [89] 0.985 | [90] 0.985 | [91] 1.13 | [92] 0.98 | [93] 0.966 | [94] 1.02

N#C/C(=N/Nc1ccccc1Cl)S(=O)(=O)c1ccc(Cl)cc1
inactive: [1] 0.976 | [2] 0.97 | [3] 0.964 | [4] 0.968 | [5] 0.969 | [6] 0.976 | [7] 0.975 | [8] 0.978 | [9] 0.977 | [10] 0.971 | [11] 0.889 | [12] 0.966 | [13] 0.966 | [14] 0.974 | [15] 0.889 | [16] 0.882 | [17] 0.909 | [18] 0.968 | [19] 0.969 | [20] 0.973 | [21] 0.859 | [22] 0.95 | [23] 0.889 | [24] 0.869 | [25] 0.715 | [26] 0.916 | [27] 0.955 | [28] 0.918 | [29] 0.866 | [30] 0.968 | [31] 0.852 | [32] 0.944 | [33] 0.909 | [34] 0.974 | [35] 0.877 | [36] 0.962 | [37] 0.886 | [38] 0.911 | [39] 0.835 | [40] 0.976 | [41] 0.943 | [42] 0.877 | [43] 0.847 | [44] 0.811 | [45] 0.883 | [46] 0.969 | [47] 0.918 | [48] 0.973 | [49] 0.979 | [50] 0.828 | [51] 0.971 | [52] 0.94 | [53] 0.954 | [54] 0.977 | [55] 0.787 | [56] 0.968 | [57] 0.832 | [58] 0.851 | [59] 0.957 | [60] 0.895 | [61] 0.979 | [62] 0.856 | [63] 0.889 | [64] 0.814 | [65] 0.975 | [66] 0.939 | [67] 0.978 | [68] 0.966 | [69] 0.961 | [70] 0.952 | [71] 0.956
